Test results published in the supplement of paper PMC10849652.
Targets with a hit are over-represented here; the source holds about 8,800 in all. About 0.5% of all pairs of compound and target were hits.

Compound: C1=CC2=C(C=CC(=C2)/C=C\3/C(=O)NC(=NCC4=CC=CS4)S3)N=C1
Test: log2 fold change, soluble protein after heating vs DMSO (PISA); higher = thermal stabilisation; K562 lysate, 10 uM; active = over 0.2 and 3.5 SD of the protein, either way, in both replicates (recomputed)
Procedure, shortened: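 K562 pellets were dounce-homogenised in PBS pH 7.4 containing 1 mM MgCl2, and the crude extract, at 1 mg/mL protein, was exposed to 10 μM compound for 30 min. Aliquots were heated for 3 min across 48°C-58°C, pooled, brought to 0.5% NP-40 at 4°C and spun at 21,000xg for 90 min, with the supernatant taken as soluble protein. TMTpro 16plex LC-MS/MS with equalised channel sums quantified that protein. Values are log-two fold changes in thermal stability relative to solvent controls, taken from duplicates.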

UniProt Q9P289, sequence (Q9P289 whole entry, looked up): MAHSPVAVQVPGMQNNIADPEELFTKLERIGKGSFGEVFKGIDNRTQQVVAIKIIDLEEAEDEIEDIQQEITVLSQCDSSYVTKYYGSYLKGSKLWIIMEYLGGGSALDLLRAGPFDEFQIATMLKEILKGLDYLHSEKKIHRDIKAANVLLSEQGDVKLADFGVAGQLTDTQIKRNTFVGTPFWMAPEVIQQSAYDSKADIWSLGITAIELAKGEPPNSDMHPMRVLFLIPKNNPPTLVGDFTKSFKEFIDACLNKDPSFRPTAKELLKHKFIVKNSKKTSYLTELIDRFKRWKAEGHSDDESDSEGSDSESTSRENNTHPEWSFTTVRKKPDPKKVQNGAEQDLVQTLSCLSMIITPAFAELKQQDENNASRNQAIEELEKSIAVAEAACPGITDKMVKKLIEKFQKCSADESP
UniProt Q9HBM1, sequence (Q9HBM1 whole entry, looked up): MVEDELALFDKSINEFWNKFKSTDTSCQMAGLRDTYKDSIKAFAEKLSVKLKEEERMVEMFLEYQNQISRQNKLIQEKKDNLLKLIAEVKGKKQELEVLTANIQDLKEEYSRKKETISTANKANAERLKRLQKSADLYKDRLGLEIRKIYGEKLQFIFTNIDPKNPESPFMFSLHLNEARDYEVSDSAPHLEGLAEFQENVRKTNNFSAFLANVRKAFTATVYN
UniProt Q8NDV3, sequence (Q8NDV3 whole entry, looked up): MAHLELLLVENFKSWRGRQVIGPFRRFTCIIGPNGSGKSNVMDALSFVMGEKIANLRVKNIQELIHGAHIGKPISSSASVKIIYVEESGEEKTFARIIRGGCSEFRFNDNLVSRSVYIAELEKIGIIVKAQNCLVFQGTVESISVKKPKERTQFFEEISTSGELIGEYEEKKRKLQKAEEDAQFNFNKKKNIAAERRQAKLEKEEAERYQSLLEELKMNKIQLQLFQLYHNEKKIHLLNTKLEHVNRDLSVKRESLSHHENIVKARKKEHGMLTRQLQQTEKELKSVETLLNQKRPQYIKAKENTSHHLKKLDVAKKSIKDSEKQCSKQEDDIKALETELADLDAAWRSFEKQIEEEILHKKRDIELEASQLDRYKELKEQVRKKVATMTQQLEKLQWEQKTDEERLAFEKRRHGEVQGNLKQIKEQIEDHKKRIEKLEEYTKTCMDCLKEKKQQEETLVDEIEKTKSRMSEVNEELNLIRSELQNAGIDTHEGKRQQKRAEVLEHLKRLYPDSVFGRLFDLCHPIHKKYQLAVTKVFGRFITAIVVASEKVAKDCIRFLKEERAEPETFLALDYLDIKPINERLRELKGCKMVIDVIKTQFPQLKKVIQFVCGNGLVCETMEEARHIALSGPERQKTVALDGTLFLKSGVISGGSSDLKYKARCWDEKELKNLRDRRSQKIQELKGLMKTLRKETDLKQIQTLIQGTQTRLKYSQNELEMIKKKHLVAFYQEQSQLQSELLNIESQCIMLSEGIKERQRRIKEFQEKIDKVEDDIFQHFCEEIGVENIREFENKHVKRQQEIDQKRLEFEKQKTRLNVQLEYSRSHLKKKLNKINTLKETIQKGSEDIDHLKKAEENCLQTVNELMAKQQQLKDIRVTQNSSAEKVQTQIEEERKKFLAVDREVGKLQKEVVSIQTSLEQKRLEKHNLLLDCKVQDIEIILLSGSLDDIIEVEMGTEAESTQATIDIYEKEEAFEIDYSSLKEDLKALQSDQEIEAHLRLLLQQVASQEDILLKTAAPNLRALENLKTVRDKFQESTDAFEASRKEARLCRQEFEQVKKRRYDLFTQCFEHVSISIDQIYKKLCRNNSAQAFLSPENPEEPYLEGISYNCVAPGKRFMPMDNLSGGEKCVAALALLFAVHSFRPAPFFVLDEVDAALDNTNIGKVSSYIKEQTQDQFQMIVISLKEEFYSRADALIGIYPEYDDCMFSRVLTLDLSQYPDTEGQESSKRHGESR
UniProt Q8TCT8, sequence (Q8TCT8 whole entry, looked up): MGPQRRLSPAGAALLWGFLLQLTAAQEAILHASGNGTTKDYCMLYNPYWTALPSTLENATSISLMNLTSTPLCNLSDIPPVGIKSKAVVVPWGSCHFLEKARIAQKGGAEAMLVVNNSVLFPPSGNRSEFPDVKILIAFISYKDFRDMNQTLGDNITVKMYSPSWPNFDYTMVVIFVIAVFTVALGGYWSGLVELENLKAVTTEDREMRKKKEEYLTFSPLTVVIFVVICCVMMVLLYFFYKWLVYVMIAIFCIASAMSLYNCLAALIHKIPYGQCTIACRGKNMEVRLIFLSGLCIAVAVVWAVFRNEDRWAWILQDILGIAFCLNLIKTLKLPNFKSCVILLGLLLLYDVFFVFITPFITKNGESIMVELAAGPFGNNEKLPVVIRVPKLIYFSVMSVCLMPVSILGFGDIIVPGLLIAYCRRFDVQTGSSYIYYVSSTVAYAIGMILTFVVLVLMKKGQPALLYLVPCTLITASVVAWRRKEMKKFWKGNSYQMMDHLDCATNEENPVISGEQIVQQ
UniProt Q16637, sequence (Q16637 whole entry, looked up): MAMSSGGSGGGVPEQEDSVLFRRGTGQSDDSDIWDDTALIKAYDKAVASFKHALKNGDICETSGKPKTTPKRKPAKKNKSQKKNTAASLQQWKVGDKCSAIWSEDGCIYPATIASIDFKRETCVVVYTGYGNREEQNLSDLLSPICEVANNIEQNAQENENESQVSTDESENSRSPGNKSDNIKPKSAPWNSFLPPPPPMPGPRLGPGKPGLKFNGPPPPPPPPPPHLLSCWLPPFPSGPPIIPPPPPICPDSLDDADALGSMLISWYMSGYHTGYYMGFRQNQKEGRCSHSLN
UniProt O95347, sequence (O95347 whole entry, looked up): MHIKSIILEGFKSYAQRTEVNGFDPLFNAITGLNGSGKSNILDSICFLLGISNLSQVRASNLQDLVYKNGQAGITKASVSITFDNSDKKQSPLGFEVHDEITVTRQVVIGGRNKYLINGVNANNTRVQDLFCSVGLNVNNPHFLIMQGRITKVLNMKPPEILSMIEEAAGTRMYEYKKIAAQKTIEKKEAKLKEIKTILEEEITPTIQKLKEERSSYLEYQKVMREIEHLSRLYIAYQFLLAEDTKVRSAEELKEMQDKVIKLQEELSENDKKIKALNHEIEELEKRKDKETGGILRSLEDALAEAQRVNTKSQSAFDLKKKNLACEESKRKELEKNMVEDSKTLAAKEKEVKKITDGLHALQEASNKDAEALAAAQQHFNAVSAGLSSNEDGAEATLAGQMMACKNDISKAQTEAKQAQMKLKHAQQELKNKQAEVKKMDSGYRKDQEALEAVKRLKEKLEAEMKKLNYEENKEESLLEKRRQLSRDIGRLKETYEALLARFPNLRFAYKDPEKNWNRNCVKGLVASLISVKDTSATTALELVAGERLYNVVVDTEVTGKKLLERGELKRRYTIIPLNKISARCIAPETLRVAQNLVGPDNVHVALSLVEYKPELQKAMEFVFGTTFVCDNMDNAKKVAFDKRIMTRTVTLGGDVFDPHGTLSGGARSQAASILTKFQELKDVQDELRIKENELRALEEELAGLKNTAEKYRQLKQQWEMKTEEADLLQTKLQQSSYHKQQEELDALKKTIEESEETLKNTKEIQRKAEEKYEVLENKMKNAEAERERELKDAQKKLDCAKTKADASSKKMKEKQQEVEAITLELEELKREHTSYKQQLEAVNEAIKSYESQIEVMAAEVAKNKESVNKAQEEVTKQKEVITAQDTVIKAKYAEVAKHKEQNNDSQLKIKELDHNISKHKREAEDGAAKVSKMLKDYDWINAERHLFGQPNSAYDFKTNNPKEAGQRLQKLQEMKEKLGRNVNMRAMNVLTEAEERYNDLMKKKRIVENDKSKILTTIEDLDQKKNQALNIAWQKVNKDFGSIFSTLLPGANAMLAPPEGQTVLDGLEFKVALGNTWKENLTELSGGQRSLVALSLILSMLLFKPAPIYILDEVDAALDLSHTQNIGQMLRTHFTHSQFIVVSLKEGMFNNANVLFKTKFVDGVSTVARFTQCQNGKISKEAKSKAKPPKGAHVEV
UniProt Q13573, sequence (Q13573 whole entry, looked up): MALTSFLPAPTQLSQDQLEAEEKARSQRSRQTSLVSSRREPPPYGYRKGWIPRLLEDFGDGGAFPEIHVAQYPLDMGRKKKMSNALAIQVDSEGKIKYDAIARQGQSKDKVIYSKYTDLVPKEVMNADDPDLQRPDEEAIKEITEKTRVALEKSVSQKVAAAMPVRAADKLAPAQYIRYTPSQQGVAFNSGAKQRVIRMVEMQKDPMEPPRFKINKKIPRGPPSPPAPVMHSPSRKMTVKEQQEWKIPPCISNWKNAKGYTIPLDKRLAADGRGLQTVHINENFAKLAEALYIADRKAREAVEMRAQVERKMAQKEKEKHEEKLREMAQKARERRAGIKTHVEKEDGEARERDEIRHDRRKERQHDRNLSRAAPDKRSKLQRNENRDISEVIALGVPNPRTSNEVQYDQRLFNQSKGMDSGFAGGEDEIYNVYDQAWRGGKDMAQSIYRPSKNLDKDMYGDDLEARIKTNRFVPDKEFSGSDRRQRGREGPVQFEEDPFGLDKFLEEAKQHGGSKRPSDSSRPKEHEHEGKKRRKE
UniProt P31947, sequence (P31947 whole entry, looked up): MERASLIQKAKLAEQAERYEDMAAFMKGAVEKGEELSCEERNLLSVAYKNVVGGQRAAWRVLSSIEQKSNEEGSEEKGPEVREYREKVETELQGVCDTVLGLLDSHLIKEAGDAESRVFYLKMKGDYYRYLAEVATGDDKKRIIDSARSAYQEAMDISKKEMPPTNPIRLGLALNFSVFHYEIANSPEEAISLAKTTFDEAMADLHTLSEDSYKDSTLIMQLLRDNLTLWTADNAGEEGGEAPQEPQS
UniProt P19623, sequence (P19623 whole entry, looked up): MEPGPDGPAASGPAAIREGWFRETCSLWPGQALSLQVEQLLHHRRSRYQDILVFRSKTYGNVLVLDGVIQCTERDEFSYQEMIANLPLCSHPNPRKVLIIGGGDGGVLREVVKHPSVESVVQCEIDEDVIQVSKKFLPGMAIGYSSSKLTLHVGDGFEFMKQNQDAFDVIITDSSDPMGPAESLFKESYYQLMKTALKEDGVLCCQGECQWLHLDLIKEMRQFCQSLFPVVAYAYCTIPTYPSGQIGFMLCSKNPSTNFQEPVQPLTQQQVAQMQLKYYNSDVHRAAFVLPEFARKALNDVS

log2 fold change, inactive:
STK11IP (UniProt Q8N1F8) -0.071
SPR (UniProt P35270) 0.056
SFN (UniProt P31947) -0.053
SPPL2A (UniProt Q8TCT8) -0.104
SPC25 (UniProt Q9HBM1) 0.059
SNW1 (UniProt Q13573) -0.018
SMC2 (UniProt O95347) 0.001
TARBP1 (UniProt Q13395) 0.051
SMC1B isoform 3 (UniProt Q8NDV3) -0.04
SRM (UniProt P19623) -0.001
SRRT (UniProt Q9BXP5) 0.041
SRPK1 (UniProt Q96SB4) 0.016
SNRNP40 (UniProt Q96DI7) -0.031
SHC1 isoform 6 (UniProt P29353) 0.035
SSBP3 (UniProt Q9BWW4) 0.026
SMIM8 (UniProt Q96KF7) 0.004
SNAP23 (UniProt O00161) 0.047
SPHK1 isoform 2 (UniProt Q9NYA1) 0.038
STK26 (UniProt Q9P289) -0.009
STK39 (UniProt Q9UEW8) -0.014
SMN1 (UniProt Q16637) -0.075
SMG5 (UniProt Q9UPR3) -0.008
SP1 (UniProt P08047) 0.093
